# Test results reported in paper PMC11062922 (Nature Chemical Biology, 2023).
# Where two headings read alike, the source gives them in different places.
# What was measured:
# Conditions in all cases: read-out: apparent Kd, n = 1
# MAP2K2 = test system: MAP2K2
# MAP2K6 = test system: MAP2K6
# MAP4K2 = test system: MAP4K2
# [1] = compound concentrations:100 nM and 1000 nM (sheet 'Lestaurtinib' of Supplementary Table 1),run:Lestaurtinib_02752_R3,Plate:MR025
# [2] = compound concentrations:100 nM and 1000 nM (sheet 'Lestaurtinib' of Supplementary Table 1),run:Lestaurtinib_02765_R1,Plate:MR026
# [3] = compound concentrations:100 nM and 1000 nM (sheet 'Lestaurtinib' of Supplementary Table 1),run:Lestaurtinib_02768_R1,Plate:MR028
# [4] = compound concentrations:100 nM and 1000 nM (sheet 'Lestaurtinib' of Supplementary Table 1),run:Lestaurtinib_02795_R1,Plate:MR022
# [5] = compound concentrations:100 nM and 1000 nM (sheet 'Lestaurtinib' of Supplementary Table 1),run:Lestaurtinib_02802_R2,Plate:MR029
# [6] = compound concentrations:100 nM and 1000 nM (sheet 'Lestaurtinib' of Supplementary Table 1),run:Lestaurtinib_02802_R3,Plate:MR029
# [7] = compound concentrations:100 nM and 1000 nM (sheet 'Lestaurtinib' of Supplementary Table 1),run:Lestaurtinib_03252_R2,Plate:MR032
# [8] = compound concentrations:100 nM and 1000 nM (sheet 'Lestaurtinib' of Supplementary Table 1),run:Lestaurtinib_02339_R2,Plate:MR001
# [9] = compound concentrations:100 nM and 1000 nM (sheet 'Lestaurtinib' of Supplementary Table 1),run:Lestaurtinib_02364_R2,Plate:MR002
substance,measurement,setting,value
Lestaurtinib,potency estimated from few doses,MAP2K2; [1],1310 nM
same,potency estimated from few doses,MAP2K2; [2],722 nM
same,potency estimated from few doses,"MAP2K2; compound concentrations:100 nM and 1000 nM (sheet 'Lestaurtinib' of Supplementary Table 1),run:Lestaurtinib_02766_R2,Plate:MR027",959 nM
same,potency estimated from few doses,"MAP2K2; compound concentrations:100 nM and 1000 nM (sheet 'Lestaurtinib' of Supplementary Table 1),run:Lestaurtinib_02766_R3,Plate:MR027",1320 nM
same,potency estimated from few doses,MAP2K2; [3],1590 nM
same,potency estimated from few doses,MAP2K2; [4],925 nM
same,potency estimated from few doses,"MAP2K2; compound concentrations:100 nM and 1000 nM (sheet 'Lestaurtinib' of Supplementary Table 1),run:Lestaurtinib_02795_R2,Plate:MR022",722 nM
same,potency estimated from few doses,MAP2K2; [5],958 nM
same,potency estimated from few doses,MAP2K2; [6],1490 nM
same,potency estimated from few doses,"MAP2K2; compound concentrations:100 nM and 1000 nM (sheet 'Lestaurtinib' of Supplementary Table 1),run:Lestaurtinib_02896_R2,Plate:MR030",744 nM
same,potency estimated from few doses,"MAP2K2; compound concentrations:100 nM and 1000 nM (sheet 'Lestaurtinib' of Supplementary Table 1),run:Lestaurtinib_02896_R3,Plate:MR030",804 nM
same,potency estimated from few doses,"MAP2K2; compound concentrations:100 nM and 1000 nM (sheet 'Lestaurtinib' of Supplementary Table 1),run:Lestaurtinib_03172_R3,Plate:MR031",475 nM
same,potency estimated from few doses,MAP2K2; [7],790 nM
same,potency estimated from few doses,"MAP2K2; compound concentrations:100 nM and 1000 nM (sheet 'Lestaurtinib' of Supplementary Table 1),run:Lestaurtinib_03260_R2,Plate:MR033",1600 nM
same,potency estimated from few doses,MAP2K6; [8],162 nM
same,potency estimated from few doses,"MAP2K6; compound concentrations:100 nM and 1000 nM (sheet 'Lestaurtinib' of Supplementary Table 1),run:Lestaurtinib_02339_R3,Plate:MR001",96.9 nM
same,potency estimated from few doses,MAP2K6; [9],135 nM
same,potency estimated from few doses,"MAP2K6; compound concentrations:100 nM and 1000 nM (sheet 'Lestaurtinib' of Supplementary Table 1),run:Lestaurtinib_02367_R1,Plate:MR003",158 nM
same,potency estimated from few doses,"MAP2K6; compound concentrations:100 nM and 1000 nM (sheet 'Lestaurtinib' of Supplementary Table 1),run:Lestaurtinib_02367_R2,Plate:MR003",190 nM
same,potency estimated from few doses,"MAP2K6; compound concentrations:100 nM and 1000 nM (sheet 'Lestaurtinib' of Supplementary Table 1),run:Lestaurtinib_02367_R3,Plate:MR003",165 nM
same,potency estimated from few doses,"MAP2K6; compound concentrations:100 nM and 1000 nM (sheet 'Lestaurtinib' of Supplementary Table 1),run:Lestaurtinib_02381_R1,Plate:MR004",175 nM
same,potency estimated from few doses,"MAP2K6; compound concentrations:100 nM and 1000 nM (sheet 'Lestaurtinib' of Supplementary Table 1),run:Lestaurtinib_02407_R2,Plate:MR005",137 nM
same,potency estimated from few doses,"MAP2K6; compound concentrations:100 nM and 1000 nM (sheet 'Lestaurtinib' of Supplementary Table 1),run:Lestaurtinib_02422_R3,Plate:MR006",151 nM
same,potency estimated from few doses,"MAP2K6; compound concentrations:100 nM and 1000 nM (sheet 'Lestaurtinib' of Supplementary Table 1),run:Lestaurtinib_02437_R1,Plate:MR007",184 nM
same,potency estimated from few doses,"MAP2K6; compound concentrations:100 nM and 1000 nM (sheet 'Lestaurtinib' of Supplementary Table 1),run:Lestaurtinib_02437_R2,Plate:MR007",189 nM
same,potency estimated from few doses,"MAP2K6; compound concentrations:100 nM and 1000 nM (sheet 'Lestaurtinib' of Supplementary Table 1),run:Lestaurtinib_02437_R3,Plate:MR007",22.9 nM
same,potency estimated from few doses,"MAP2K6; compound concentrations:100 nM and 1000 nM (sheet 'Lestaurtinib' of Supplementary Table 1),run:Lestaurtinib_02438_R3,Plate:MR008",132 nM
same,potency estimated from few doses,"MAP2K6; compound concentrations:100 nM and 1000 nM (sheet 'Lestaurtinib' of Supplementary Table 1),run:Lestaurtinib_02443_R2,Plate:MR009",140 nM
same,potency estimated from few doses,"MAP2K6; compound concentrations:100 nM and 1000 nM (sheet 'Lestaurtinib' of Supplementary Table 1),run:Lestaurtinib_02473_R1,Plate:MR010",176 nM
same,potency estimated from few doses,"MAP2K6; compound concentrations:100 nM and 1000 nM (sheet 'Lestaurtinib' of Supplementary Table 1),run:Lestaurtinib_02473_R2,Plate:MR010",144 nM
same,potency estimated from few doses,"MAP2K6; compound concentrations:100 nM and 1000 nM (sheet 'Lestaurtinib' of Supplementary Table 1),run:Lestaurtinib_02482_R1,Plate:MR011",212 nM
same,potency estimated from few doses,"MAP2K6; compound concentrations:100 nM and 1000 nM (sheet 'Lestaurtinib' of Supplementary Table 1),run:Lestaurtinib_02482_R3,Plate:MR011",254 nM
same,potency estimated from few doses,"MAP2K6; compound concentrations:100 nM and 1000 nM (sheet 'Lestaurtinib' of Supplementary Table 1),run:Lestaurtinib_02487_R1,Plate:MR012",142 nM
same,potency estimated from few doses,"MAP2K6; compound concentrations:100 nM and 1000 nM (sheet 'Lestaurtinib' of Supplementary Table 1),run:Lestaurtinib_02487_R2,Plate:MR012",190 nM
same,potency estimated from few doses,"MAP2K6; compound concentrations:100 nM and 1000 nM (sheet 'Lestaurtinib' of Supplementary Table 1),run:Lestaurtinib_02487_R3,Plate:MR012",157 nM
same,potency estimated from few doses,"MAP2K6; compound concentrations:100 nM and 1000 nM (sheet 'Lestaurtinib' of Supplementary Table 1),run:Lestaurtinib_02496_R1,Plate:MR013",146 nM
same,potency estimated from few doses,"MAP2K6; compound concentrations:100 nM and 1000 nM (sheet 'Lestaurtinib' of Supplementary Table 1),run:Lestaurtinib_02496_R2,Plate:MR013",132 nM
same,potency estimated from few doses,"MAP2K6; compound concentrations:100 nM and 1000 nM (sheet 'Lestaurtinib' of Supplementary Table 1),run:Lestaurtinib_02566_R1,Plate:MR014",207 nM
same,potency estimated from few doses,"MAP2K6; compound concentrations:100 nM and 1000 nM (sheet 'Lestaurtinib' of Supplementary Table 1),run:Lestaurtinib_02566_R2,Plate:MR014",121 nM
same,potency estimated from few doses,"MAP2K6; compound concentrations:100 nM and 1000 nM (sheet 'Lestaurtinib' of Supplementary Table 1),run:Lestaurtinib_02572_R2,Plate:MR015",149 nM
same,potency estimated from few doses,"MAP2K6; compound concentrations:100 nM and 1000 nM (sheet 'Lestaurtinib' of Supplementary Table 1),run:Lestaurtinib_02572_R3,Plate:MR015",193 nM
same,potency estimated from few doses,"MAP2K6; compound concentrations:100 nM and 1000 nM (sheet 'Lestaurtinib' of Supplementary Table 1),run:Lestaurtinib_02577_R2,Plate:MR016",158 nM
same,potency estimated from few doses,"MAP2K6; compound concentrations:100 nM and 1000 nM (sheet 'Lestaurtinib' of Supplementary Table 1),run:Lestaurtinib_02584_R3,Plate:MR017",243 nM
same,potency estimated from few doses,"MAP2K6; compound concentrations:100 nM and 1000 nM (sheet 'Lestaurtinib' of Supplementary Table 1),run:Lestaurtinib_02601_R1,Plate:MR018",172 nM
same,potency estimated from few doses,"MAP2K6; compound concentrations:100 nM and 1000 nM (sheet 'Lestaurtinib' of Supplementary Table 1),run:Lestaurtinib_02601_R3,Plate:MR018",321 nM
same,potency estimated from few doses,"MAP2K6; compound concentrations:100 nM and 1000 nM (sheet 'Lestaurtinib' of Supplementary Table 1),run:Lestaurtinib_02606_R2,Plate:MR019",140 nM
same,potency estimated from few doses,"MAP2K6; compound concentrations:100 nM and 1000 nM (sheet 'Lestaurtinib' of Supplementary Table 1),run:Lestaurtinib_02606_R3,Plate:MR019",180 nM
same,potency estimated from few doses,"MAP2K6; compound concentrations:100 nM and 1000 nM (sheet 'Lestaurtinib' of Supplementary Table 1),run:Lestaurtinib_02624_R2,Plate:MR020",154 nM
same,potency estimated from few doses,"MAP2K6; compound concentrations:100 nM and 1000 nM (sheet 'Lestaurtinib' of Supplementary Table 1),run:Lestaurtinib_02624_R3,Plate:MR020",149 nM
same,potency estimated from few doses,"MAP2K6; compound concentrations:100 nM and 1000 nM (sheet 'Lestaurtinib' of Supplementary Table 1),run:Lestaurtinib_02724_R1,Plate:MR021",141 nM
same,potency estimated from few doses,"MAP2K6; compound concentrations:100 nM and 1000 nM (sheet 'Lestaurtinib' of Supplementary Table 1),run:Lestaurtinib_02724_R2,Plate:MR021",113 nM
same,potency estimated from few doses,"MAP2K6; compound concentrations:100 nM and 1000 nM (sheet 'Lestaurtinib' of Supplementary Table 1),run:Lestaurtinib_02724_R3,Plate:MR021",151 nM
same,potency estimated from few doses,"MAP2K6; compound concentrations:100 nM and 1000 nM (sheet 'Lestaurtinib' of Supplementary Table 1),run:Lestaurtinib_02741_R1,Plate:MR023",92.6 nM
same,potency estimated from few doses,"MAP2K6; compound concentrations:100 nM and 1000 nM (sheet 'Lestaurtinib' of Supplementary Table 1),run:Lestaurtinib_02741_R2,Plate:MR023",113 nM
same,potency estimated from few doses,"MAP2K6; compound concentrations:100 nM and 1000 nM (sheet 'Lestaurtinib' of Supplementary Table 1),run:Lestaurtinib_02741_R3,Plate:MR023",130 nM
same,potency estimated from few doses,"MAP2K6; compound concentrations:100 nM and 1000 nM (sheet 'Lestaurtinib' of Supplementary Table 1),run:Lestaurtinib_02748_R2,Plate:MR024",231 nM
same,potency estimated from few doses,"MAP2K6; compound concentrations:100 nM and 1000 nM (sheet 'Lestaurtinib' of Supplementary Table 1),run:Lestaurtinib_02748_R3,Plate:MR024",190 nM
same,potency estimated from few doses,MAP2K6; [1],175 nM
same,potency estimated from few doses,MAP2K6; [2],218 nM
same,potency estimated from few doses,"MAP2K6; compound concentrations:100 nM and 1000 nM (sheet 'Lestaurtinib' of Supplementary Table 1),run:Lestaurtinib_02765_R2,Plate:MR026",200 nM
same,potency estimated from few doses,"MAP2K6; compound concentrations:100 nM and 1000 nM (sheet 'Lestaurtinib' of Supplementary Table 1),run:Lestaurtinib_02765_R3,Plate:MR026",115 nM
same,potency estimated from few doses,MAP2K6; [3],183 nM
same,potency estimated from few doses,MAP2K6; [4],143 nM
same,potency estimated from few doses,MAP2K6; [5],180 nM
same,potency estimated from few doses,MAP2K6; [6],440 nM
same,potency estimated from few doses,"MAP2K6; compound concentrations:100 nM and 1000 nM (sheet 'Lestaurtinib' of Supplementary Table 1),run:Lestaurtinib_03172_R1,Plate:MR031",154 nM
same,potency estimated from few doses,MAP2K6; [7],296 nM
same,potency estimated from few doses,"MAP2K6; compound concentrations:100 nM and 1000 nM (sheet 'Lestaurtinib' of Supplementary Table 1),run:Lestaurtinib_03260_R1,Plate:MR033",161 nM
same,potency estimated from few doses,"MAP2K6; compound concentrations:100 nM and 1000 nM (sheet 'Lestaurtinib' of Supplementary Table 1),run:Lestaurtinib_03260_R3,Plate:MR033",140 nM
same,potency estimated from few doses,"MAP4K2; compound concentrations:100 nM and 1000 nM (sheet 'Lestaurtinib' of Supplementary Table 1),run:Lestaurtinib_02339_R1,Plate:MR001",329 nM
same,potency estimated from few doses,MAP4K2; [8],231 nM
same,potency estimated from few doses,"MAP4K2; compound concentrations:100 nM and 1000 nM (sheet 'Lestaurtinib' of Supplementary Table 1),run:Lestaurtinib_02364_R1,Plate:MR002",180 nM
same,potency estimated from few doses,MAP4K2; [9],196 nM
